Results on 40 compounds are retold here after PubChem BioAssay (Tox21).

Results filed as inconclusive are left out. A call without a number means that no potency is given here. Calls of active or inactive are those of the source. Calls come from the whole dose curve; as a rule, active = well fitted activation curve with a large enough effect in the signal ratio in the repeat runs (not every such curve was filed as active); inconclusive = weak or mixed curves, or effect the other way; inactive = no such curve, though single readings can be large or run the other way; the % refers to the signal ratio.
Potency is the fitted concentration of half-maximal effect.

The nature of this test: qHTS assay for small molecule agonists of the antioxidant response element (ARE) signaling pathway (AID 743202). The following applies: HepG2 ARE-bla reporter, beta-lactamase FRET, 16 h; series mostly up to 73.3 µM. From the text: U.S. Tox21 Program National Center for Advancing Translational Sciences [NCATS] NIH Chemical Genomics Center [NCGC] U.S. Environmental Protection Agency [EPA] National Institutes of Environmental Health Sciences [NIEHS] National Toxicology Program [NTP] U.S. Food and Drug Administration [FDA] Tox21 Assay Overview: Oxidative stress has been implicated in the pathogenesis of a variety of diseases ranging from cancer to neurodegeneration. The antioxidant response element (ARE) signaling pathway plays an important role in the amelioration of oxidative stress. The CellSensor ARE-bla HepG2 cell line (Invitrogen) can be used for analyzing the Nrf2/antioxidant response signaling pathway. Nrf2 (NF-E2-related factor 2) and Nrf1 are transcription factors that bind to AREs and activate these genes. The CellSensor ARE-bla Hep G2 cell line contains a beta-lactamase reporter gene under control of the Antioxidant Response Element (ARE) stably integrated into HepG2 cells. The activation of the report gene under culture conditions can be detected by fluorescence intensity. This cell line has been used to screen the Tox21 10K compound library to identify agonists that induce oxidative stress.
Tox21 Assay Protocol Summary: The ARE-bla cells were dispensed at 2,000 cells/5 ul/well in 1536-well black wall/clear bottom plates using a Multidrop dispenser. After the assay plates were incubated at a 37 C/5% CO2 incubator for 5 hours, 23 nL of compounds dissolved in DMSO, positive controls or DMSO only was transferred to the assay plate by a pin tool. The plates were incubated at 37 C for 16 hours. After 1 uL of LiveBLAzer B/G FRET substrate was added using a Flying Reagent Dispenser, the plates were incubated at room temperature for 2 hours, and fluorescence intensity was measured by an Envision plate reader.
(In general: qHTS replaces the single test concentration by a dilution series.)
Turning to `CC(C)C=O`, the Potency result is “inactive”.

Take `CN(C)CCN1C(=O)c2ccccc2N(C)c2ccccc21`: the Potency result is “inactive”.

Turning to `CC(C)=CCC/C(C)=C/CC/C(C)=C/CCC(=O)OC/C=C(\C)CCC=C(C)C`, the Potency entry was “inactive”.

Consider `O=C(Cn1ccnc1[N+](=O)[O-])NCCO`, for which the Potency entry was “inactive”.

Turning to `CCCCCC#CC(=O)OC`, the Potency entry is “inactive”.

On to `CCCCCCCCN`, for which the Potency result is “inactive”.

Regarding `CC(=O)c1ccc([N+](=O)[O-])cc1`, the Potency result was “inactive”.

For `O=c1[nH]ncc2ccccc12`, the Potency entry is “inactive”.

Consider `O=C1Cc2cc(Cl)ccc2N1`, for which the Potency is 21.1 µM (active).

As to `CCOC(=O)OC(C)OC(=O)[C@@H]1N2C(=O)[C@@H](NC(=O)[C@H](N)c3ccccc3)[C@H]2SC1(C)C` (stereo not given in full), the Potency entry was “inactive”.

On to `C=C/C(C)=C/C/C=C(\C)CCC=C(C)C`, for which the Potency was 54.5 µM (active).

`COc1cc(C(=O)NCCCCCC(=O)O)cc(OC)c1OC`: the Potency result is “inactive”.

For the compound `O=C(O)c1ccc(OCCCOc2ccc(C(=O)O)cc2)cc1`, the Potency entry was “inactive”.

`CC(=O)OCC[N+](C)(C)C`: the Potency entry was “inactive”.

As for `CN(C(=O)CN(CCO)CC(=O)N(C)C(C)(C)Cc1ccccc1)C(C)(C)Cc1ccccc1`, the Potency result was “inactive”.

With `O[C@@H]1CO[C@H]2[C@@H]1OC[C@@H]2O`, the Potency entry is “inactive”.

In the case of `COC(=O)CS`, the Potency result was “inactive”.

In the case of `CCCCCCCC/C=C\CCCCCCCCO`, the Potency entry is “inactive”.

Regarding `CC(C)C[C@H](NC(=O)[C@H](CCc1ccccc1)NC(=O)CN1CCOCC1)C(=O)N[C@@H](Cc1ccccc1)C(=O)N[C@@H](CC(C)C)C(=O)[C@@]1(C)CO1`, the Potency was 0.0668 µM (active).

In the case of `O=C1C(=O)c2ccccc2C(O)=C1C1CCC(c2ccc(Cl)cc2)CC1` (stereo not given), the Potency is 6.68 µM (active).

For `CCC1NC(=O)c2cc(S(N)(=O)=O)c(Cl)cc2N1` (stereo not given), the Potency entry is “inactive”.

Consider `CCC(OCCCOC)OC(C)=O` (stereo not given), for which the Potency entry is “inactive”.

As to `CNC(=O)c1cnn(-c2nc(N)c3ncn([C@@H]4O[C@H](CO)[C@@H](O)[C@H]4O)c3n2)c1`, the Potency result is “inactive”.

Turning to `NC(=O)c1ccncc1`, the Potency result was “inactive”.

As for `c1ccc2sc(SN(C3CCCCC3)C3CCCCC3)nc2c1`, the Potency is 30.3 µM (active).

On to `OCCOCC#CCOCCO`, for which the Potency entry is “inactive”.

For the compound `CN1C(=O)OC(C)(C)C1=O`, the Potency result was “inactive”.

As to `C[C@]12CC[C@@H]3c4ccc(O)cc4CC[C@H]3[C@@H]1CC[C@@H]2OC(=O)CCC1CCCC1`, the Potency entry is “inactive”.

Take `CS(=O)(=O)c1ccc(-c2cn3ccccc3n2)cc1`: the Potency result was “inactive”.

`C1COC1`: the Potency entry is “inactive”.

`CC1(C)O[C@@H]2C[C@H]3[C@@H]4C[C@H](F)C5=CC(=O)C=C[C@]5(C)[C@H]4[C@@H](O)C[C@]3(C)[C@]2(C(=O)CO)O1`: the Potency entry is “inactive”.

Consider `OC1(c2ccccc2)CCNCC1`, for which the Potency result was “inactive”.

Consider `CCC(C)COC(C)=O` (stereo not given), for which the Potency result was “inactive”.

`O=C1CCCCCCCCCCOCCCCO1`: the Potency entry was “inactive”.

As for `CCCCCC[C@@H](O)C/C=C\CCCCCCCC(=O)OCC(O)CO` (stereo not given in full), the Potency entry is “inactive”.

`CCOC(=O)c1ccc(O)c(O)c1`: the Potency result is “inactive”.

In the case of `O=Cc1c2ccccc2c(Cl)c2ccccc12`, the Potency was 29.9 µM (active).

Take `CC(=O)[C@H]1[C@H](C#N)C[C@H]2[C@@H]3CC=C4C[C@@H](O)CC[C@]4(C)[C@H]3CC[C@@]21C`: the Potency was 33.1 µM (active).

Turning to `Cc1cc(C)c(N)cc1C`, the Potency entry is “inactive”.

As for `CCCCCCC(C)(C)C(=O)O`, the Potency result was “inactive”.
